This is one part of a sample in which hits are shown more often than they occur.
Pf apPOL block = Pf-apPOL DNA polymerase inhibition. 210,000 tested, 0.25% active. Recombinant Pf-apPOL, molecular beacon fluorescence, 1.5 h. inhibition, % at 10 µM. AID 1794808
mHTT-CaM PPI inh = inhibitors of human mutant huntingtin-calmodulin interaction | 190,000 tested, 3.6% active | P42858 | inhibition, % at 15 µM | AlphaScreen His-mHTT/GST-CaM binding, luminescence;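 note: 0% = both proteins with DMSO and 100% = one protein alone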
* = called active by the depositor. Cut-off read from the data, not from the text of the source: active = inhibition above about 50%; inactive = the rest.

Results for Cc1cccc(CNC(=O)C(=O)NCC2CCOC2)c1 (stereo unspecified) ?
Pf apPOL block: 4; mHTT-CaM PPI inh: -5

How did CCN1C(=O)c2cccc3c(NC(=O)COc4ccc(Cl)cc4)ccc1c23 do in these assays?
Pf apPOL block: -6; mHTT-CaM PPI inh: 52*

What do the screens show for `CCCNC(=O)c1nnn(-c2ccc(Cl)cc2)c1-c1cccnc1`?
Pf apPOL block: 1; mHTT-CaM PPI inh: -10

How did COc1ccc(C(O)=C2C(=O)C(=O)N(CCO)C2c2ccc([N+](=O)[O-])cc2)cc1 (stereo unspecified) do in these assays?
Pf apPOL block: 2; mHTT-CaM PPI inh: 4

Results for COc1ccc(CCC(=O)Nc2cc(F)c3nc(N4CCOCC4)ccc3c2)cc1 ?
Pf apPOL block: 0; mHTT-CaM PPI inh: -12

Results for Cn1c(=O)c2ccnn2c2ccc(C(=O)NCc3ccccc3)cc21 ?
Pf apPOL block: 3; mHTT-CaM PPI inh: -2

How did CS(=O)(=O)N(CC(=O)Nc1ccc2c(c1)OCO2)c1ccc(I)cc1 do in these assays?
Pf apPOL block: -18; mHTT-CaM PPI inh: 23

Results for N#Cc1c(C(F)(F)F)cc(-c2cccs2)nc1SCC(=O)Nc1ccccc1 ?
Pf apPOL block: 12; mHTT-CaM PPI inh: -13

Results for O=C(NCc1ccccc1Cl)c1ccc2c(c1)NC(=O)C(N1CCCC1)S2 (stereo unspecified) ?
Pf apPOL block: -16; mHTT-CaM PPI inh: 6

What do the screens show for `COc1ccc(OC)c(C2CC(=O)Nc3n[nH]c(-c4ccccc4)c32)c1` (stereo unspecified)?
Pf apPOL block: 2; mHTT-CaM PPI inh: 94*

Results for CC(C)(C)C1CC=C2C(C#N)=C(N)C(C#N)(C#N)C(CCc3ccccc3)C2C1 (stereo unspecified) ?
Pf apPOL block: -12; mHTT-CaM PPI inh: 65*

What do the screens show for `Cc1ccccc1C(=O)N1CCC(C(=O)Nc2ccc(F)c(Cl)c2)CC1`?
Pf apPOL block: -2; mHTT-CaM PPI inh: -1

What do the screens show for `COCCN(CCOC)Cc1c(O)ccc2c1OC(=Cc1ccco1)C2=O`?
Pf apPOL block: 5; mHTT-CaM PPI inh: 15

Results for COc1cc(OC)cc(-c2nc3n(n2)C(c2ccc(F)cc2)C2=C(CCCC2=O)N3)c1 (stereo unspecified) ?
Pf apPOL block: 2; mHTT-CaM PPI inh: 57*

How did O=C(Nc1cccc2ccc(-n3ccnc3)nc12)c1ccc2c(c1)OCO2 do in these assays?
Pf apPOL block: 0; mHTT-CaM PPI inh: -10

What do the screens show for `O=[N+]([O-])c1ccc(Nc2c[nH]c3ccccc23)cc1`?
Pf apPOL block: 1; mHTT-CaM PPI inh: 89*

What do the screens show for `CC(C)CN1CCN(C(=O)c2cc3cn(C(C)C)cc3s2)CC1`?
Pf apPOL block: -8; mHTT-CaM PPI inh: 15

What do the screens show for `O=c1c2nc(-c3cccs3)cn2ccn1-c1ccc(Cl)cc1`?
Pf apPOL block: 1; mHTT-CaM PPI inh: -3

How did CCCn1cnc2ccc(-c3noc(Cc4cccs4)n3)cc21 do in these assays?
Pf apPOL block: -6; mHTT-CaM PPI inh: 23

Results for O=C(NC(c1cccs1)c1ccc2cccnc2c1O)C1CCCCC1 (stereo unspecified) ?
Pf apPOL block: -14; mHTT-CaM PPI inh: 97*

Results for Cc1ccc(CN2CCC(C(=O)N(CCc3ccccc3)Cc3ccccc3)CC2)o1 ?
Pf apPOL block: 1; mHTT-CaM PPI inh: 58*

What do the screens show for `O=C(Nc1nc(-c2cc3ccccc3oc2=O)cs1)c1ccc(F)cc1`?
Pf apPOL block: -2; mHTT-CaM PPI inh: -1

How did NCCN1C(=O)S/C(=C\c2ccc(F)c(Oc3ccccc3)c2)C1=O do in these assays?
Pf apPOL block: -14; mHTT-CaM PPI inh: 71*

What do the screens show for `Cc1noc(-c2cccs2)c1C(=O)NCCc1ccc(F)cc1`?
Pf apPOL block: -7; mHTT-CaM PPI inh: -9

What do the screens show for `CCOc1nccnc1N1CCC(NS(=O)(=O)c2ccccc2)C1` (stereo unspecified)?
Pf apPOL block: 1; mHTT-CaM PPI inh: 8

How did CCOC(=O)c1ccc(NC(=O)c2nc(C)n(C3CCN(C(C)=O)CC3)c2C)cc1 do in these assays?
Pf apPOL block: -5; mHTT-CaM PPI inh: 30

Results for COc1ccc(O)c(C=NCCNS(=O)(=O)c2ccc(C)cc2[N+](=O)[O-])c1 ?
Pf apPOL block: -1; mHTT-CaM PPI inh: 4

What do the screens show for `O=C(CCSc1ccc(Cl)cc1)N1CCN(c2ccc(F)cc2)CC1`?
Pf apPOL block: -6; mHTT-CaM PPI inh: 15

What do the screens show for `Cc1ccc(S(=O)(=O)NC2CCN(c3ncnc4c3CCC4)C2)cc1` (stereo unspecified)?
Pf apPOL block: 5; mHTT-CaM PPI inh: 3

Results for C=CCN(c1nc(C)c(Cl)c(OC)n1)S(=O)(=O)c1ccc(C)cc1 ?
Pf apPOL block: 4; mHTT-CaM PPI inh: -11

How did Oc1ccccc1C(Nc1ccccn1)c1ccc2cccnc2c1O (stereo unspecified) do in these assays?
Pf apPOL block: -10; mHTT-CaM PPI inh: 100*

What do the screens show for `O=C(NCCN1CCOC(c2ccccc2)C1)C12CC3CC(CC(C3)C1)C2` (stereo unspecified)?
Pf apPOL block: -5; mHTT-CaM PPI inh: 3

How did CCC(Oc1ccccc1)C(=O)NC1CCCCCCC1 (stereo unspecified) do in these assays?
Pf apPOL block: -6; mHTT-CaM PPI inh: -6

How did CCN1CCN(c2ncc3c(n2)CCN(Cc2cccc(Br)c2)C3)CC1 do in these assays?
Pf apPOL block: 2; mHTT-CaM PPI inh: 57*

How did CCOc1ccccc1NC(=O)c1c(NC(=O)C(F)(F)F)sc2c1CCCCC2 do in these assays?
Pf apPOL block: 4; mHTT-CaM PPI inh: 7

How did CC1(O)NC(C(C#N)C#N)=C(C#N)C(c2ccc(F)cc2)C1[n+]1ccccc1 (stereo unspecified) do in these assays?
Pf apPOL block: -2; mHTT-CaM PPI inh: 0

What do the screens show for `CCCNC(=O)N1CCc2nc(-c3ccccc3)ncc2C1`?
Pf apPOL block: 1; mHTT-CaM PPI inh: -9

What do the screens show for `O=C(Nc1c2c(nn1-c1ccc([N+](=O)[O-])cc1)CS(=O)(=O)C2)c1cccs1`?
Pf apPOL block: -2; mHTT-CaM PPI inh: 5

How did CCCc1ccc(S(=O)(=O)N2CCC(c3nc4ccncc4n3CCOC)C2)cc1 (stereo unspecified) do in these assays?
Pf apPOL block: -2; mHTT-CaM PPI inh: 10

Results for Cc1ccc(NC(=O)Cn2cnc(-c3nc(C)cs3)c2)c(F)c1 ?
Pf apPOL block: -2; mHTT-CaM PPI inh: -9

What do the screens show for `Cc1ccnc(NC(c2ccc(F)cc2)c2ccc3cccnc3c2O)c1` (stereo unspecified)?
Pf apPOL block: 2; mHTT-CaM PPI inh: 98*

How did COc1cccc2c1OC1(CCC(C)CC1)N1N=C(c3ccc(C)o3)CC21 (stereo unspecified) do in these assays?
Pf apPOL block: -15; mHTT-CaM PPI inh: 85*

What do the screens show for `COc1ccc(C(=O)Oc2cc(C)[nH]c(=O)c2[N+](=O)[O-])c(OC)c1`?
Pf apPOL block: 1; mHTT-CaM PPI inh: 56*

What do the screens show for `O=C(CSc1ncccc1C(=O)O)c1ccc(Cl)cc1`?
Pf apPOL block: -3; mHTT-CaM PPI inh: -4

What do the screens show for `Cc1ccc(C(=O)N2CCC(COc3ccc(C(=O)NC(C)C)cc3)CC2)cc1F`?
Pf apPOL block: -1; mHTT-CaM PPI inh: 10

Results for Cc1ccccc1-n1nc2c(c1NC(=O)C1CCCCC1)CSC2 ?
Pf apPOL block: -15; mHTT-CaM PPI inh: 52*

From PubChem BioAssay
